Consider 90 compounds from PubChem BioAssay AID624040 (The Scripps Research Institute Molecular Screening Center, 2012).

Among all 360,000 compounds or so, about 2,100 (0.58%) were called active.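 How the source made its calls: active means inhibition above a per-plate cutoff, the mean of that plate's test compounds plus 3 SD (cut at about 27% in these data); inactive means the rest.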 This excerpt belongs to a sample that is enriched for actives.

Chain of Muscarinic acetylcholine receptor M5 (Homo sapiens) (P08912 whole entry, looked up): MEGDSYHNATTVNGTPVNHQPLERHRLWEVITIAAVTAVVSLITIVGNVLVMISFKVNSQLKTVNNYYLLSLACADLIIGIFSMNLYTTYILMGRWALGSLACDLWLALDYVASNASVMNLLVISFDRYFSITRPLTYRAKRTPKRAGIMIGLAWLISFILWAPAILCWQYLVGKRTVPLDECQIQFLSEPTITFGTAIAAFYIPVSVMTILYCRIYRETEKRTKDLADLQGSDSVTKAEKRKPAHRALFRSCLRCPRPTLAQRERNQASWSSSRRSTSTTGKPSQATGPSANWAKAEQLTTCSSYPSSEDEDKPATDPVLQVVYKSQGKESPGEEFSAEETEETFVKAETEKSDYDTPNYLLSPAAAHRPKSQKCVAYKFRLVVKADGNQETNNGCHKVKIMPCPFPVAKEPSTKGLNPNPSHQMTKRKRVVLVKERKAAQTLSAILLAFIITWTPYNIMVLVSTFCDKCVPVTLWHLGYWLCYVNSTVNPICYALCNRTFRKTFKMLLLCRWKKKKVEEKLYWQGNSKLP

This test concerns the target Muscarinic acetylcholine receptor M5 (Homo sapiens) (UniProt P08912). The experiment in a line: human M5 muscarinic receptor antagonists, primary screen, CHO cells, Fluo-8 calcium fluorescence (AID 624040).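 Further: 0% = acetylcholine EC80 with DMSO and 100% = DMSO without agonist.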 The following applies: CHO-hM5 cells, ACh EC80, at 3 µM, hits give high values.
The inhibition is the relative decrease from the control value, in per cent. `Cc1ccc(-c2cnc(C(O)c3cccc(C)c3C)[nH]2)cc1` (stereo not given): the inhibition was -3.72% (inactive). On to `COCCn1c(C)cc(C(=O)CSc2nc3ccccc3c(=O)n2C(C)COC)c1C` (stereo not given), for which the inhibition was 9.46% (inactive). On to `CCCn1nc(NC(=O)C(C)C)c2cc3cc(OC)ccc3nc21`, for which the inhibition is 14.6% (inactive).

With `O=C1CS(=O)CN1c1ccc(Oc2ccccc2)cc1` (stereo not given), the inhibition was -0.11% (inactive). To `CC(C)(C)c1cc2cccnc2n1Cc1cccc(F)c1` belongs -7.37% (inactive); to `CCOc1ccc(CN2CCNC(=O)C2CC(=O)NCCCC2CCCC2)cc1` (stereo not given), 9.04% (inactive); to `O=C(CCc1ccc(S(=O)(=O)N2CCOCC2)cc1)NN=C1CCCCCCC1`, -2.08% (inactive). Consider `COc1cccc(OCC(=O)NCCS(=O)(=O)N2CCN(c3ccccc3)CC2)c1`, for which the inhibition is -6.65% (inactive). With `CC(C)N(Cc1nc(-c2ccc3c(c2)OCO3)no1)CC1CCC(=O)N1` (stereo not given), the inhibition was 16% (inactive). As to `OC[C@@H]1CN(C2CCCC2)C[C@H](n2cnc3c(NC4CCC4)ncnc32)O1`, the inhibition is 9.41% (inactive).

For the compound `OC[C@@H]1CN(Cc2ccc(F)cc2)C[C@H](n2cnc3c(NC4CCCC4)ncnc32)O1`, the inhibition is 4.45% (inactive). As to `OC[C@@H]1CN(Cc2ccc(-c3ccccc3)cc2)C[C@H](n2cnc3c(NC4CCCC4)ncnc32)O1`, the inhibition is 31.4% (active).

Turning to `O=C(NNC(=S)Nc1ccccc1)c1cccc(S(=O)(=O)N2CCOCC2)c1`, the inhibition was -3.26% (inactive). On to `Cc1ccc(C(=O)NCC(=O)OCC(=O)NC2CCCCCCC2)cc1`, for which the inhibition was 7.24% (inactive). Take `COCCn1c(SCC(=O)Nc2ccc(F)cc2F)nc2c(c1=O)SCC2`: the inhibition was -2.37% (inactive). To `COCCn1c(SCC(=O)Nc2ccccc2F)nc2c(c1=O)SCC2` belongs -1.26% (inactive). Turning to `Cc1cccc(CSc2nc3c(c(=O)n2C)SCC3)c1`, the inhibition was 36.1% (active). As to `CN(CCCNC(=O)CN1C(=O)CC(C)(C)S(=O)(=O)c2ccccc21)C1CCCCC1`, the inhibition is 3.09% (inactive).

As for `CC1(C)C2CC=C(/C=N/NC(=O)C3CC3)C1C2` (stereo not given), the inhibition was -4.33% (inactive).

On to `COc1cc(C(=O)N2CCN(S(=O)(=O)c3ccc(C(C)C)cc3)CC2)ccc1OCC(=O)N1CCOCC1`, for which the inhibition is -6.27% (inactive). For `C=C(C)c1cccc(C(C)(C)NC(=O)NCCN(CC)CC)c1`, the inhibition was 52.3% (active). As for `C=C(C)c1cccc(C(C)(C)NC(=O)N2CCN(c3ncccn3)CC2)c1`, the inhibition is 4.22% (inactive).

For the compound `C=C(C)c1cccc(C(C)(C)NC(=O)NC2CCCC2)c1`, the inhibition is -4.91% (inactive). In the case of `CC(=O)N1CC(=O)N(CC(=O)Nc2ccc(Br)cc2)C1=S`, the inhibition is 15.7% (inactive). Take `Cc1ccc(S(=O)(=O)N(C)CC(=O)NCC(c2ccc(F)cc2)N2CCOCC2)cc1` (stereo not given): the inhibition was 4.43% (inactive). To `Cc1ccc(NC(=S)N2CCN(c3ncccn3)CC2)cc1C` belongs 0.78% (inactive); to `O=C(c1c(F)cccc1Cl)N1CCN(S(=O)(=O)c2ccc3c(c2)OCCCO3)CC1`, 32.7% (active). To `O=C(c1c(F)cccc1F)N1CCN(S(=O)(=O)c2ccc3c(c2)OCCO3)CC1` belongs 15.2% (inactive).

Take `O=C(c1ccc(Cl)nc1)N1CCN(S(=O)(=O)c2ccc3c(c2)OCCO3)CC1`: the inhibition was 8.5% (inactive).

As for `Nc1nonc1-n1nnc(C(=O)N/N=C/c2ccc(Cl)cc2)c1-c1ccc2c(c1)OCO2`, the inhibition is 4.23% (inactive).

On to `Cc1ccccc1C(OCCN(C)C)C1CCCCC1` (stereo not given), for which the inhibition is 98.7% (active).

Take `CN(C)CCOC1c2ccccc2-c2ccccc21`: the inhibition is 9.21% (inactive). Under `Cc1ccccc1C(OCC(O)CN1CCCCC1CCO)c1ccccc1` (stereo not given) stands 1.17% (inactive); under `Cc1ccc(S(=O)(=O)N2CCN(C(=O)CCC(=O)NC3CCCc4ccccc43)CC2)cc1` (stereo not given), 1.42% (inactive). Consider `CCOc1ccc(C(=O)N(Cc2ccc(N(C)C)cc2)C2CCS(=O)(=O)C2)cc1` (stereo not given), for which the inhibition is -0.33% (inactive).

As to `Cc1noc(C)c1CSCC(=O)Nc1nc2ccc(Oc3ccccc3)cc2s1`, the inhibition was -2.14% (inactive). As for `C=CCNC(=O)c1ccccc1SCc1c(C)noc1C`, the inhibition is -3.18% (inactive).

As to `Cc1noc(C)c1CSc1nnc2ccc3ccccc3n12`, the inhibition was 31.2% (active). Consider `CC(C)(C)c1cnnn1-c1ccc([N+](=O)[O-])cc1`, for which the inhibition was -0.77% (inactive). On to `CC1(C)C=C2[C@H]3CC[C@@H]4[C@@]5(C)CCC(=O)C(C)(C)[C@@H]5CC[C@@]4(C)[C@]3(C)CC[C@@]2(C(=O)O)CC1`, for which the inhibition was 0.2% (inactive). For `COc1cc2c(cc1OC)C(C(=O)Nc1cc(C)c(OC)c(C)c1)CC(=O)N2` (stereo not given), the inhibition is -6.29% (inactive).

As for `CC(=O)Nc1ccc(N2C(=O)CCC2=O)cc1C`, the inhibition was 0.14% (inactive).

`O=C(CN1CCCCC1)N1c2ccccc2Sc2ccc(C(F)(F)F)cc21`: the inhibition was 98.8% (active).

In the case of `CCC(=O)Nc1cc(C(F)(F)F)ccc1N1CCCC1`, the inhibition is 4.4% (inactive). Consider `O=C(CN1C(=O)/C(=C\c2ccc(C(F)(F)F)cc2)Sc2ccccc21)NCc1ccco1`, for which the inhibition is 18.4% (inactive). For `O=C(CN1CCCCCC1)Nc1ccc(Cl)cc1F`, the inhibition is 7.56% (inactive).

With `O=C(CN1CCCCCC1)N1c2ccccc2Sc2ccc(C(F)(F)F)cc21`, the inhibition is 98.4% (active).

With `O=C(CSc1nc2ccccc2o1)N1c2ccccc2Sc2ccc(Cl)cc21`, the inhibition is -5.39% (inactive). To `CCc1ccc(CNC(=O)C2CCN(c3nnc(C)c4c(C)n(-c5ccc(C)cc5)nc34)CC2)cc1` belongs 0.33% (inactive); to `C/C(=N\NC(=O)c1cccc([N+](=O)[O-])c1)c1cccnc1`, 0.74% (inactive); to `O=C(NNS(=O)(=O)c1ccc(Cl)cc1)C1CCN(Cc2ccccc2)CC1`, 40.5% (active). In the case of `Cc1cc(Br)ccc1NC(=O)c1cnc(N2CCN(c3ccccn3)CC2)c2ccccc12`, the inhibition was 27.7% (active). With `Cc1ccc(C(=O)NCC(c2cccs2)N(C)C)cc1S(=O)(=O)N1CCOCC1` (stereo not given), the inhibition is 4.49% (inactive). Under `O=C(NCc1ccco1)C(c1ccncc1)N(C(=O)Cn1nnc2ccccc21)c1ccccc1` (stereo not given) stands 9.94% (inactive). With `O=C1C2C3C=CC(C3)C2C(=O)N1c1ccc(-c2nc3ccccc3c(=O)o2)cc1` (stereo not given), the inhibition is -6.13% (inactive). On to `Cc1ccc(C(=O)N/C(=C/c2ccco2)C(=O)NCCc2c[nH]c3ccccc23)cc1C`, for which the inhibition is 0.84% (inactive). `Cc1csc(NC(=O)CSc2ccc(-c3ccc(F)cc3)nn2)n1`: the inhibition is 6.55% (inactive).

In the case of `CSCCC(NC(=O)COc1ccccc1)C(=O)Nc1ccc(C)cc1` (stereo not given), the inhibition was 0.42% (inactive). Take `CCC(C)C(NC(=O)C1CCC(=O)N1C(=O)OCc1ccccc1)C(=O)NC(C(=O)N1CCCC1C(N)=O)C(C)CC` (stereo not given): the inhibition is 5.74% (inactive). For `CCc1c(Nc2ccccc2Cl)nc(N)[nH]c1=O`, the inhibition was 6.79% (inactive). As for `NC1=NC[C@@H](Cc2ccc(O)cc2)N1CC1CCCCC1`, the inhibition was 9.28% (inactive). Under `c1ccc2c(c1)OCC(CNc1ncnc3nc[nH]c13)O2` (stereo not given) stands 46.2% (active).

As to `CSc1nsc(NC(=O)Nc2ccccc2)n1`, the inhibition was 31.1% (active).

Regarding `CCN(CC)S(=O)(=O)c1ccc2nc(CSc3nnnn3-c3ccc(O)cc3)[nH]c2c1`, the inhibition was 10.1% (inactive).

As for `C=CCN(c1ccccc1C(=O)NCC(=O)OCC)S(=O)(=O)c1ccc(C)cc1`, the inhibition is 3.91% (inactive). `Cn1cccc1C(=O)N1CCc2ccccc2C1`: the inhibition was -2.44% (inactive).

Regarding `CCCCN(C(=O)C(CCSC)N1C(=O)c2ccccc2C1=O)c1c(N)n(CCC)c(=O)[nH]c1=O` (stereo not given), the inhibition was -3.24% (inactive). Regarding `c1ccc2c(c1)CSc1sccc1C2=C1CCNCC1`, the inhibition is 99% (active). As to `CCN(C(=O)CSc1nc2ccccc2n1CC)C1CCS(=O)(=O)C1` (stereo not given), the inhibition was -0.58% (inactive). For the compound `CCN(CC)CCCC(C)n1c2nc(=O)[nH]c(=O)c-2nc2cc(Cl)ccc21` (stereo not given), the inhibition is 41.2% (active). Take `COc1ccc(NC(=O)CC(NC(C)c2ccccc2)C(=O)O)cc1` (stereo not given): the inhibition was 4.75% (inactive). For the compound `N#C/C=C\Oc1ccc(Cl)cc1N`, the inhibition was 1.41% (inactive). Regarding `COc1ccc(CN(C)C(=O)Cc2ccsc2)c(OC)c1OC`, the inhibition is 6.37% (inactive). `COc1ccc(CCNc2cc(C)nc3c(-c4ccc(Cl)cc4)c(C)nn23)cc1OC`: the inhibition was 0.85% (inactive). Under `CC(=O)CC(CC(=O)NC1CCCCC1)c1ccccc1` (stereo not given) stands 8.42% (inactive); under `O=C(COC(=O)c1ccc(N2CCCC2=O)cc1)c1ccc(OC(F)F)cc1`, 6.05% (inactive). As to `Cc1ccc(C(=O)N2CCCc3ccccc32)c(Cl)c1`, the inhibition was 16.7% (inactive). For `O=C(Nc1ccc(S(=O)(=O)NCC2CCCO2)cc1)c1ccc(F)cc1` (stereo not given), the inhibition is 1.2% (inactive). For the compound `COc1ccccc1CNC(=O)COn1nnc2ccc(S(=O)(=O)N3CCOCC3)cc21`, the inhibition was 4.42% (inactive). Consider `COc1ccc(C(=O)Oc2ccc(-c3nnco3)cc2)cc1S(=O)(=O)N1CCOCC1`, for which the inhibition was 15.9% (inactive). Turning to `CCOC(=O)c1c(/N=C/C2C(=O)CC(C)(C)CC2=O)sc(C)c1C`, the inhibition is -2.97% (inactive). Under `O=C(CSc1nc(-c2ccccc2)cs1)Nc1cccc([N+](=O)[O-])c1` stands 14.8% (inactive); under `Cc1ccc(C23CC4CC(CC(C(=O)NCC(=O)O)(C4)C2)C3)cc1`, 6.84% (inactive); under `CC(C)CN(C(=O)CSc1ncnc2sccc12)C1CCS(=O)(=O)C1` (stereo not given), 1.5% (inactive). In the case of `O=C(NCc1ccccc1)C1=C[C@H](C2CC2)C[C@H](OCc2ccc(CO)cc2)O1`, the inhibition was 8.59% (inactive).

For the compound `CC(CN1CCCCC1)c1ccccc1` (stereo not given), the inhibition was 2.28% (inactive).

Take `COc1ccccc1C(CNC(=O)c1cccc(S(=O)(=O)Nc2ccc(F)cc2)c1)N(C)C` (stereo not given): the inhibition is 98% (active). Turning to `O=C1NC[C@H](Cc2ccc(O)cc2)N(C[C@@H]2CCCN2C[C@H](Cc2ccccc2)N2C[C@H](Cc3ccccc3)N(CC3CCCCC3)C(=O)C2=O)C1=O`, the inhibition was -4.87% (inactive). As for `O=C(Nc1cccc(Cl)c1)Nc1ccccc1NS(=O)(=O)c1cccs1`, the inhibition was 30.1% (active). Turning to `COc1ccc(CN(C)C(=O)Cc2c[nH]c3ccccc23)c(OC)c1OC`, the inhibition is 1.21% (inactive).
